Laboratory results from PubChem BioAssay.
Active and inactive are the calls of the source.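 How the source made its calls, unless noted: active means primary screen hit whose calcium fluorescence ratio, in both repeats, exceeds the weak agonist control mean by 3 SD; inactive means the rest.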

system: TRPC4 (transient receptor potential cation channel C4 beta), mouse; assay: potentiation of DAMGO EC20 TRPC4 response – cell-based, second round, Fluo-4, HEK293 TRPC4beta/mu-opioid, 1 µM, confirmation (AID 2554;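 active means primary screen hit whose fluorescence ratio, in both repeats, exceeds the weak agonist control mean by 3 SD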); conditions: DAMGO EC20, Fluo-4 calcium flux, at 1 µM; stronger effect = higher value

Row | Structure (SMILES) | outcome | potentiation
1 | CC(C)c1ccc(NC(=S)N(C)CCc2ccccn2)cc1 | inactive | –
2 | CCN1CCN(c2ccc(S(=O)(=O)N3CCCCC3)cc2NC(=O)COc2ccccc2)CC1 | inactive | –
3 | COC(=O)c1ccccc1N=Nc1c(N)[nH][nH]c1=O | – | 69% (active)
4 | CCc1nc(NCCc2ccccn2)c2nnn(Cc3ccccc3F)c2n1 | inactive | –
5 | COC(=O)c1ccc(N2CCN(C)CC2)c(NC(=O)COc2ccccc2)c1 | inactive | –
6 | CCC1(c2ccc(F)cc2)NC(=O)N(CC(=O)c2cc(C)n(C3CC3)c2C)C1=O (stereo not given) | inactive | –
7 | CCOC(=O)C1(CC2CCCCO2)CCN(Cc2c(C)cc(C)cc2-n2cccn2)CC1 (stereo not given) | inactive | –
8 | Cc1ccc(Cl)cc1NC(=O)CNCC(c1ccccc1)N(C)C (stereo not given) | inactive | –
9 | CCOC(=O)C1(CCOc2ccccc2)CCN(Cc2ccc3c(c2)OCCO3)CC1 | inactive | –
10 | CCOc1ccccc1CN1CCNC(=O)C1CC(=O)N(C)CCc1ccccn1 (stereo not given) | inactive | –
11 | CN(CCc1ccccn1)C(=O)CC1C(=O)NCCN1Cc1ccccc1C(F)(F)F (stereo not given) | inactive | –
12 | Cc1ccc(C)c(OCCCCCn2ccnc2)c1 | inactive | –
13 | O=C(C1CCCN(Cc2ccccc2F)C1)N1CCc2ccccc2C1 (stereo not given) | inactive | –
14 | CCOC(=O)C1(CCCc2ccccc2)CCN(Cc2cn(CC)nc2C)CC1 | inactive | –
15 | NCCSc1c(-c2ccc(Cl)cc2)[nH]c2ccccc12 | inactive | –
16 | CN(C)CCCN(C(=O)c1ccc(C(=O)c2ccccc2)cc1)c1nc2ccc(F)cc2s1 | inactive | –
17 | COc1ccc(-c2nn(-c3ccccc3)cc2CNCc2cccnc2)c(F)c1 | inactive | –
18 | Cc1cc(Br)ccc1OCCn1ccnc1 | inactive | –
19 | C=CCn1c(CCNC(=O)C(C)(C)C)nc2ccccc21 | inactive | –
20 | Cc1cc(Cl)cc(C)c1OCCCCn1ccnc1 | inactive | –

Row | Structure (SMILES) | outcome | potentiation
21 | Cc1sc2nc(CSc3ccccc3)nc(NCCN(C)C)c2c1C | inactive | –
22 | CCN1CCN(c2c(S(=O)(=O)c3ccc(C)c(C)c3)cnc3ccc(F)cc23)CC1 | inactive | –
23 | Cc1ccc(C)c(OCCCCn2ccnc2)c1 | inactive | –
24 | Cc1ccccc1NC(=S)NCCc1ccccn1 | inactive | –
25 | CN(C)C(CNC(=O)Cc1cccc(C(F)(F)F)c1)c1ccco1 (stereo not given) | inactive | –
26 | CCOc1ccccc1CN1CCNC(=O)C1CC(=O)NCCc1ccccn1 (stereo not given) | inactive | –
27 | CCOc1ccc2ncc(C(=O)c3ccc(OC)cc3)c(N3CCN(CC)CC3)c2c1 | inactive | –
28 | Cc1cc(NC(=O)CN2CCc3ccccc3C2)nc2c1c(=O)oc1ccccc12 | inactive | –
29 | Cc1ccccc1C(=O)NNC(=S)NC(=O)c1ccccc1 | inactive | –
30 | CCOC(=O)C1CCCN(C(c2ccccn2)c2c(C)[nH]c3ccccc23)C1 (stereo not given) | inactive | –
31 | COc1cc(/C=C/C(=O)c2ccc3c(c2)OCO3)cc(Cl)c1O | inactive | –
32 | CN(C)C(CNC(=O)/C=C/c1cccc(Cl)c1)c1ccccc1 (stereo not given) | inactive | –
33 | COc1ccc(C(=O)NC(=S)NNC(=O)c2c(-c3ccccc3)noc2C)cc1 | inactive | –
34 | O=S(=O)(c1ccc(Cl)cc1)N1CCN2CCCC2C1 (stereo not given) | inactive | –
35 | Cc1ccc(-n2cc(CNCC3CC(=O)N(C4CC4)C3)c(-c3cccc(C)c3)n2)cc1 (stereo not given) | inactive | –
36 | CCCCCSc1nnc2c(n1)OC(c1cccn1C)N(C(C)=O)c1ccccc1-2 (stereo not given) | inactive | –
37 | CCCCC(c1nnnn1CC1CCCO1)N1CCN(c2nc3ccccc3s2)CC1 (stereo not given) | inactive | –
38 | CCN(CCCNS(=O)(=O)c1cc(-c2cc(C)no2)ccc1C)Cc1ccccc1 | inactive | –
39 | COc1ccc(-c2nc(CN3CCC(C(=O)NC4CCCC4)CC3)c(C)o2)cc1OC | inactive | –
40 | CCN(CC)CCSc1nc2ccc(OC)cc2[nH]1 | inactive | –

system: TRPC4 beta (transient receptor potential cation channel C4), mouse; assay: potentiation of DAMGO EC20 TRPC4 response – cell-based, Fluo-4, HEK293 TRPC4beta/mu-opioid, confirmation (AID 2555); conditions: DAMGO EC20, Fluo-4 calcium flux, at 10 µM; stronger effect = higher value

Row | Structure (SMILES) | outcome | potentiation
41 | CC(C)c1ccc(NC(=S)N(C)CCc2ccccn2)cc1 | inactive | –
42 | CCN1CCN(c2ccc(S(=O)(=O)N3CCCCC3)cc2NC(=O)COc2ccccc2)CC1 | inactive | –
43 | COC(=O)c1ccccc1N=Nc1c(N)[nH][nH]c1=O | – | 54% (active)
44 | CCc1nc(NCCc2ccccn2)c2nnn(Cc3ccccc3F)c2n1 | inactive | –
45 | COC(=O)c1ccc(N2CCN(C)CC2)c(NC(=O)COc2ccccc2)c1 | inactive | –
46 | CCC1(c2ccc(F)cc2)NC(=O)N(CC(=O)c2cc(C)n(C3CC3)c2C)C1=O (stereo not given) | – | 16% (active)
47 | CCOC(=O)C1(CC2CCCCO2)CCN(Cc2c(C)cc(C)cc2-n2cccn2)CC1 (stereo not given) | inactive | –
48 | Cc1ccc(Cl)cc1NC(=O)CNCC(c1ccccc1)N(C)C (stereo not given) | inactive | –
49 | CCOC(=O)C1(CCOc2ccccc2)CCN(Cc2ccc3c(c2)OCCO3)CC1 | inactive | –
50 | CCOc1ccccc1CN1CCNC(=O)C1CC(=O)N(C)CCc1ccccn1 (stereo not given) | inactive | –
51 | CN(CCc1ccccn1)C(=O)CC1C(=O)NCCN1Cc1ccccc1C(F)(F)F (stereo not given) | inactive | –
52 | Cc1ccc(C)c(OCCCCCn2ccnc2)c1 | inactive | –
53 | O=C(C1CCCN(Cc2ccccc2F)C1)N1CCc2ccccc2C1 (stereo not given) | inactive | –
54 | CCOC(=O)C1(CCCc2ccccc2)CCN(Cc2cn(CC)nc2C)CC1 | inactive | –
55 | NCCSc1c(-c2ccc(Cl)cc2)[nH]c2ccccc12 | inactive | –
56 | CN(C)CCCN(C(=O)c1ccc(C(=O)c2ccccc2)cc1)c1nc2ccc(F)cc2s1 | inactive | –
57 | COc1ccc(-c2nn(-c3ccccc3)cc2CNCc2cccnc2)c(F)c1 | inactive | –
58 | Cc1cc(Br)ccc1OCCn1ccnc1 | inactive | –
59 | C=CCn1c(CCNC(=O)C(C)(C)C)nc2ccccc21 | inactive | –
60 | Cc1cc(Cl)cc(C)c1OCCCCn1ccnc1 | inactive | –

Row | Structure (SMILES) | outcome | potentiation
61 | Cc1sc2nc(CSc3ccccc3)nc(NCCN(C)C)c2c1C | inactive | –
62 | CCN1CCN(c2c(S(=O)(=O)c3ccc(C)c(C)c3)cnc3ccc(F)cc23)CC1 | inactive | –
63 | Cc1ccc(C)c(OCCCCn2ccnc2)c1 | inactive | –
64 | Cc1ccccc1NC(=S)NCCc1ccccn1 | inactive | –
65 | CN(C)C(CNC(=O)Cc1cccc(C(F)(F)F)c1)c1ccco1 (stereo not given) | inactive | –
66 | CCOc1ccccc1CN1CCNC(=O)C1CC(=O)NCCc1ccccn1 (stereo not given) | inactive | –
67 | CCOc1ccc2ncc(C(=O)c3ccc(OC)cc3)c(N3CCN(CC)CC3)c2c1 | inactive | –
68 | Cc1cc(NC(=O)CN2CCc3ccccc3C2)nc2c1c(=O)oc1ccccc12 | inactive | –
69 | Cc1ccccc1C(=O)NNC(=S)NC(=O)c1ccccc1 | inactive | –
70 | CCOC(=O)C1CCCN(C(c2ccccn2)c2c(C)[nH]c3ccccc23)C1 (stereo not given) | inactive | –
71 | COc1cc(/C=C/C(=O)c2ccc3c(c2)OCO3)cc(Cl)c1O | inactive | –
72 | CN(C)C(CNC(=O)/C=C/c1cccc(Cl)c1)c1ccccc1 (stereo not given) | inactive | –
73 | COc1ccc(C(=O)NC(=S)NNC(=O)c2c(-c3ccccc3)noc2C)cc1 | inactive | –
74 | O=S(=O)(c1ccc(Cl)cc1)N1CCN2CCCC2C1 (stereo not given) | inactive | –
75 | Cc1ccc(-n2cc(CNCC3CC(=O)N(C4CC4)C3)c(-c3cccc(C)c3)n2)cc1 (stereo not given) | inactive | –
76 | CCCCCSc1nnc2c(n1)OC(c1cccn1C)N(C(C)=O)c1ccccc1-2 (stereo not given) | inactive | –
77 | CCCCC(c1nnnn1CC1CCCO1)N1CCN(c2nc3ccccc3s2)CC1 (stereo not given) | inactive | –
78 | CCN(CCCNS(=O)(=O)c1cc(-c2cc(C)no2)ccc1C)Cc1ccccc1 | inactive | –
79 | COc1ccc(-c2nc(CN3CCC(C(=O)NC4CCCC4)CC3)c(C)o2)cc1OC | inactive | –
80 | CCN(CC)CCSc1nc2ccc(OC)cc2[nH]1 | inactive | –
